# Test results reported in ChEMBL document CHEMBL3988442, “University of Dundee, Small-Polar-MMV Screening Library” (2021).
# For part of these data: Potency and affinity values are given separately.
# Columns and labels:
# Parameters in all cases: scale not given: direction of the effect not stated beside the values
# [1] = biological target: Protein translocase subunit SecA (Escherichia coli (strain K12)) (UniProt P10408); assay: Assay to Identify E. coli SecA ATPase Inhibitors; assay type: functional; details: 30 µM
# [2] = biological target: T1, Ubiquitin-activating enzyme e1, putative (Leishmania donovani (strain BPK282A1)) (UniProt E9BSI1); assay: Leishmania donovani Ubiquitin Activating Enzyme (LdE1); assay type: functional; details: 30 µM
# T1 sequence (whole entry): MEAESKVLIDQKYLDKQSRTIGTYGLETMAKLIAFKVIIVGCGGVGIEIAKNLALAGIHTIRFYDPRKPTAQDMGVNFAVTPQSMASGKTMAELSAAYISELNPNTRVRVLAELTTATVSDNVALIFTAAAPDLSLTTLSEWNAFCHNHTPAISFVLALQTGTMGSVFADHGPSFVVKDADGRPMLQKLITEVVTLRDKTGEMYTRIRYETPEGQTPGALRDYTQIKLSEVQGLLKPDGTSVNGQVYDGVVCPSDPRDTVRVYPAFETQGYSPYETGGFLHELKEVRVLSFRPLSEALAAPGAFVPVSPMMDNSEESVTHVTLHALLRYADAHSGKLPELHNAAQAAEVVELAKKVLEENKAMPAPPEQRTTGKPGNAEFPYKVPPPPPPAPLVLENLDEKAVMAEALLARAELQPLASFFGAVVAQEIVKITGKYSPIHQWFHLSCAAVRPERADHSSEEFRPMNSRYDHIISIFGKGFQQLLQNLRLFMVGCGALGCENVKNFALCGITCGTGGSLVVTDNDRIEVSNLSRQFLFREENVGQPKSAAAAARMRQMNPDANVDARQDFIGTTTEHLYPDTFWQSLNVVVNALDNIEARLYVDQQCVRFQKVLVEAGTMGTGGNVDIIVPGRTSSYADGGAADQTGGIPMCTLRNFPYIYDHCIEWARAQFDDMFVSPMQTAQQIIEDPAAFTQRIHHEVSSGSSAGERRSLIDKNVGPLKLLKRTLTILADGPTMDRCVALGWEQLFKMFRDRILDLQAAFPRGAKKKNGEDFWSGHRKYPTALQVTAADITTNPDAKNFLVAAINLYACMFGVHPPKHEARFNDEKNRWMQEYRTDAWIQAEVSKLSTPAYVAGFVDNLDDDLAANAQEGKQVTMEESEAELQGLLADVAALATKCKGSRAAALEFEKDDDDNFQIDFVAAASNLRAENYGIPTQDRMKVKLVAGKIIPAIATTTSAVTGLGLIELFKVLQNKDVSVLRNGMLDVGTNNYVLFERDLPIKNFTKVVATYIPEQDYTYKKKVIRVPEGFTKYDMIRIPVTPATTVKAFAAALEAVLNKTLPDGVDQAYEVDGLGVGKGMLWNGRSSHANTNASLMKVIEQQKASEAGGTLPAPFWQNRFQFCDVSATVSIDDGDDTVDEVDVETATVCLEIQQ
# [3] = biological target: Sialic acid-binding Ig-like lectin 9 (Homo sapiens) (UniProt Q9Y336); assay: Hs-Siglec9 ALPHAscreen SOP 20170721; details: 10 µM
# Trypanosoma cruzi = assay: Trypanosoma cruzi phosphomannomutase and mannose-1-phosphate guanylyltransferase assay; assay type: functional; details: 10 µM
# [4] = biological target: T2, Arginase-2, mitochondrial (Homo sapiens) (UniProt P78540); assay: in vitro enzyme assay to detect the production of urea directly proportional to the activity of Arginase II; assay type: functional; details: 33.3 µM; further: in the data most compounds retested in dose-response had high values
# T2 sequence (whole entry): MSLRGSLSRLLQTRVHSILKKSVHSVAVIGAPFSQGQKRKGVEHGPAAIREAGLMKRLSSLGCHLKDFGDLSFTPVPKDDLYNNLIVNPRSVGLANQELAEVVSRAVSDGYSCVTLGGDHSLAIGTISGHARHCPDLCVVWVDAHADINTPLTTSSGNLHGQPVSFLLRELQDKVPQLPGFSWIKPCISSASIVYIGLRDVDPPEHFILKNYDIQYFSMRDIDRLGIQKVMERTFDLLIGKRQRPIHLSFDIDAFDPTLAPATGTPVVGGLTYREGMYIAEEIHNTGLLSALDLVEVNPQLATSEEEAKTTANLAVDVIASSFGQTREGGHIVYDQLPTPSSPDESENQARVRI
# [5] = biological target: T3, Proteasome subunit beta (Trypanosoma cruzi) (UniProt O96673); assay: Trypanosoma cruzi proteasome chymotrypsin-like activity (TcProtChymo) assay.; further: in the data most compounds retested in dose-response had high values; assay type: functional; details: 9.37 µM
# T3 sequence (whole entry): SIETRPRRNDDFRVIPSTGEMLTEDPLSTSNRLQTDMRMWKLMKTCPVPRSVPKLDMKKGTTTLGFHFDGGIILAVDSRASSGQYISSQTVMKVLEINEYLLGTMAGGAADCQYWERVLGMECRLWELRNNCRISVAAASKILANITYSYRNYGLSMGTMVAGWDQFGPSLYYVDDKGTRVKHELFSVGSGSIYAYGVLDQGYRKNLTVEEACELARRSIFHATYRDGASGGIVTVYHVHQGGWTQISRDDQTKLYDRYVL
# Homo sapiens = organism: Homo sapiens; assay: To identify inhibition of the IFN signalling (Jak-Stat) pathway via expression of an eGFP reporter gene under the control of an IFN-stimulated response element (ISRE) containing MxA promoter.; assay type: functional; details: 30 µM
# [6] = biological target: T4, Tyrosyl-tRNA synthetase, putative (Trypanosoma cruzi (strain CL Brener)) (UniProt Q4DSP6); assay: Trypanosoma cruzi tyrosyl tRNA synthetase (TcYRS) _High Tyrosine SOP; assay type: functional; details: 30 µM; further: in the data most compounds retested in dose-response had high values
# T4 sequence (whole entry): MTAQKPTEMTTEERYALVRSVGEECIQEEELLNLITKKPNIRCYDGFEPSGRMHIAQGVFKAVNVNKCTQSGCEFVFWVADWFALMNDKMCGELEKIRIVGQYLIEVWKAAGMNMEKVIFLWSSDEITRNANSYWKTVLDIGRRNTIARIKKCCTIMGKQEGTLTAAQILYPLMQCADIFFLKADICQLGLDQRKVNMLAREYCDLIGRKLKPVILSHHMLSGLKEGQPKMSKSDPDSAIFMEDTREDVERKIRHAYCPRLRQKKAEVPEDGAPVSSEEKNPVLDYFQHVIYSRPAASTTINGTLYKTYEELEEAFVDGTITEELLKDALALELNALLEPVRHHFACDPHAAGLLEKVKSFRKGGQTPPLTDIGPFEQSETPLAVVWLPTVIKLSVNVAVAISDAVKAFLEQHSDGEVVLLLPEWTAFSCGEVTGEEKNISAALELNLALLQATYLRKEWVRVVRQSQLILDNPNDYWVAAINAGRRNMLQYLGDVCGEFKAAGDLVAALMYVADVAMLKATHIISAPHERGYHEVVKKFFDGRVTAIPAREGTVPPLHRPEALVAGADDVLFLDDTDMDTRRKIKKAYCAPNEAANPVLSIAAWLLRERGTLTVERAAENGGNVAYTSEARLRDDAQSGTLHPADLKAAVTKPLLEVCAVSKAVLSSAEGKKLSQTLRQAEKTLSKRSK
# [7] = biological target: T4, Tyrosyl-tRNA synthetase, putative (Trypanosoma cruzi (strain CL Brener)); assay: Trypanosoma cruzi tyrosyl tRNA synthetase (TcYRS) SOP; assay type: functional; details: 30 µM
# [8] = biological target: Chromo domain-containing protein 1 (Saccharomyces cerevisiae (strain ATCC 204508 / S288c) (Baker's yeast)) (UniProt P32657); assay: ScCHD-1 Enzyme Inhibition Assay; assay type: functional; details: 30 µM; further: in the data most compounds retested in dose-response had high values
# Sequence of Chromo domain-containing protein 1 (Saccharomyces cerevisiae (strain ATCC 204508 / S288c) (Baker's yeast)) (P32657 whole entry, the tested form may be a part): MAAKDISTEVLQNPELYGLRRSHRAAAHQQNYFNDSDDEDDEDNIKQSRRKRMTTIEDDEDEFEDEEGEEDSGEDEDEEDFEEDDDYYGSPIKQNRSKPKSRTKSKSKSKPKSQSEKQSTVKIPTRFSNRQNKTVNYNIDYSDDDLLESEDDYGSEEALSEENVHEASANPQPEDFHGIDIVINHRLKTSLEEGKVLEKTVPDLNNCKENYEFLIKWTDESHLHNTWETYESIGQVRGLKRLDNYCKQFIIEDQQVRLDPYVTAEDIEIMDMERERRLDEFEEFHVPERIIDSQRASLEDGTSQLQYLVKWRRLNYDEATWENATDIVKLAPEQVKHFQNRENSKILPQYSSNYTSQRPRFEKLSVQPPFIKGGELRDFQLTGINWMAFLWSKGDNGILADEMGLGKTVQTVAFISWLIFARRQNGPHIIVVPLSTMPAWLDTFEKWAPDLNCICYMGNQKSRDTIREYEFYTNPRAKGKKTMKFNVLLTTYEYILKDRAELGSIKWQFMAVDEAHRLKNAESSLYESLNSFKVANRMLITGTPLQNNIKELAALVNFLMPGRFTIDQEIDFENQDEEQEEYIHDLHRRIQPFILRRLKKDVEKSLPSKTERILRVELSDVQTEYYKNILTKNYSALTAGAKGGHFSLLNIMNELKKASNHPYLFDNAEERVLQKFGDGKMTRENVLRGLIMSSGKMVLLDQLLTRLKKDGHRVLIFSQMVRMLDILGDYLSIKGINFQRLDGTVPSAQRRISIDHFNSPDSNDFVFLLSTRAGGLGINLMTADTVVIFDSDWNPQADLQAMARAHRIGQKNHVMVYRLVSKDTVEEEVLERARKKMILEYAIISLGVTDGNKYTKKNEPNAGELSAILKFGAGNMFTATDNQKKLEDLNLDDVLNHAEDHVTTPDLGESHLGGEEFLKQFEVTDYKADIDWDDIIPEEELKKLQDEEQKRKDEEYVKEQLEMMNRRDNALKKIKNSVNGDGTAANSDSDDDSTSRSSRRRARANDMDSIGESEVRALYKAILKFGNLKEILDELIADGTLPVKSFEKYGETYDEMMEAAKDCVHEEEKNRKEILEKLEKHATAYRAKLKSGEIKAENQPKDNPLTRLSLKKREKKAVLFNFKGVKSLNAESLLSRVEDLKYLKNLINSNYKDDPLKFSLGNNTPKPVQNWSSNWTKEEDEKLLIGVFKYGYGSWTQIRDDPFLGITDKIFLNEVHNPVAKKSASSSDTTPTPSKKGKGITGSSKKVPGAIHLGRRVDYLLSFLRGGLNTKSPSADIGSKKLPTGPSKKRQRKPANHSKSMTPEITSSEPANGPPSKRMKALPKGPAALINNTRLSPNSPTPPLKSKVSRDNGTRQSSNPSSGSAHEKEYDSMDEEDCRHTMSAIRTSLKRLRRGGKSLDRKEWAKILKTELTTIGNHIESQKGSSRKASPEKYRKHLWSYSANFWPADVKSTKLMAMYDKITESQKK
# Sequence of Protein translocase subunit SecA (Escherichia coli (strain K12)) (P10408 whole entry): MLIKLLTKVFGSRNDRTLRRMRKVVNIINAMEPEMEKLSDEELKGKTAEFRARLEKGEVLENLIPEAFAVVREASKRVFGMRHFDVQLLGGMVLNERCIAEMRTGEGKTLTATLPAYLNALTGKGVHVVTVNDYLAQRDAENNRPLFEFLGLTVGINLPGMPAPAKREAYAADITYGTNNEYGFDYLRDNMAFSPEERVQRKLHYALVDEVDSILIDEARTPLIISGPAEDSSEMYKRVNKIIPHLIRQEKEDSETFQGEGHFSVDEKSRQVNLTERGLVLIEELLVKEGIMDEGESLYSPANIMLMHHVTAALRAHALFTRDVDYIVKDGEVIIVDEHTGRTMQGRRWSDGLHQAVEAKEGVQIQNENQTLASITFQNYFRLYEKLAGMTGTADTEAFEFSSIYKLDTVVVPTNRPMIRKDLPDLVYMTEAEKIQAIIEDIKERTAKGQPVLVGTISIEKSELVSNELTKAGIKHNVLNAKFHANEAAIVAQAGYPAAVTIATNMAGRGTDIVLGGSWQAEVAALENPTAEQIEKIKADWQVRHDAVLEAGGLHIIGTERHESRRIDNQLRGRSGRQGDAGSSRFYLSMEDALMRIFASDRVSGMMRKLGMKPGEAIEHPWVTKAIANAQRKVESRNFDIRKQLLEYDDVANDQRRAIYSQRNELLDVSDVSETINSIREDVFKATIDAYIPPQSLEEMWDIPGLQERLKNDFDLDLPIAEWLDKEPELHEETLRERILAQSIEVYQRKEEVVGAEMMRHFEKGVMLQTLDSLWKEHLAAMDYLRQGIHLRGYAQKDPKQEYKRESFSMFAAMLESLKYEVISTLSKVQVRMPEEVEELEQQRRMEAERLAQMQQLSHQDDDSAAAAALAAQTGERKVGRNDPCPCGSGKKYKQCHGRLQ
# Sequence of Sialic acid-binding Ig-like lectin 9 (Homo sapiens) (Q9Y336 whole entry): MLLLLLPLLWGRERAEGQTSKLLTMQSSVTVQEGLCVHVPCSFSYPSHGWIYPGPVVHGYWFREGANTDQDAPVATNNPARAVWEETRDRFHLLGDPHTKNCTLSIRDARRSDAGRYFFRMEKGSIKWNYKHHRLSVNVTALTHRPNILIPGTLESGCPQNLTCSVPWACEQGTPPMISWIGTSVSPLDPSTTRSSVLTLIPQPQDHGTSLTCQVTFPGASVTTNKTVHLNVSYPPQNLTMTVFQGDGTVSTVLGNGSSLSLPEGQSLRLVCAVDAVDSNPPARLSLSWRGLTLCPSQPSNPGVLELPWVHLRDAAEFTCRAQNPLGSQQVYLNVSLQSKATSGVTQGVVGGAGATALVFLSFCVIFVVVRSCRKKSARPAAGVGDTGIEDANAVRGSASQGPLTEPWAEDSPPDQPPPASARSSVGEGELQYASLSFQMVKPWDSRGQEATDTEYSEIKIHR
SMILES,Percent Effect [1],Percent Effect [2],Percent Effect [3],Percent Effect (Trypanosoma cruzi),Percent Effect [4],Percent Effect [5],Percent Effect (Homo sapiens),Percent Effect [6],Percent Effect [7],Percent Effect [8]
CC(C)NC(=O)C1CN(C(=O)Nc2ccccc2)CC12CCOCC2 (stereo not given),-8.24%,3.9%,-2.62%,-3.02%,1.22%,22.9%,14.5%,6.84%,2.56%,-3.13%
CC(Nc1cccc(CN2CCOC2=O)c1)C(=O)NC(N)=O (stereo not given),-7.02%,15.4%,-17.4%,13.1%,-4.1%,7.76%,15.9%,8.13%,18.1%,17.9%
CN1[C@H](CN2CCCC2)C[C@@H]2CN(C(=O)c3cccn3C)CC[C@@H]21,-1.76%,-1.3%,1.42%,0.563%,-0.457%,0.944%,-0.498%,10.6%,12.5%,-6.06%
Cc1cnn(CC2CCCN2CC(=O)Nc2cc(C)nn2C)c1 (stereo not given),-2.33%,5.2%,5.19%,2.8%,1.02%,-5.44%,0.341%,4.9%,16.5%,-7.89%
Cc1nc(C)n(CC2CN(CCOc3ccccc3F)CCO2)n1 (stereo not given),-2.06%,5.33%,-0.849%,0.803%,-2.66%,-2.97%,9.21%,-1.58%,0%,-2.97%
O=C(c1cc[nH]n1)N1CCCC(c2cccc(-n3ccnc3)n2)C1 (stereo not given),-1.25%,12%,2.15%,-1.77%,4.42%,8.05%,13.7%,5.29%,12.5%,-21.6%
COCC(=O)N1CCC(c2nccnc2Oc2cccnc2C)CC1,0.43%,14.7%,-6.2%,-3.35%,4.87%,15.6%,-0.132%,0%,7.5%,-22.1%
Cc1noc(C2CCN(Cc3cc(=O)n(C)c(=O)n3C)CC2)n1,-4.76%,16%,3.89%,0.602%,0%,13.2%,15.2%,3.68%,12.8%,-9.16%
COC(=O)COc1nc(CC(C)C)c2c(c1C#N)CCCC2,-4.25%,2.7%,-5.64%,-7.86%,-5.94%,10.6%,38.2%,-2.66%,4.88%,-4.12%
